# Compounds with a hit are over-represented: about 2.2% of the library has one in this group of screens.
# PLK1 kinase inh: inhibitors of human PLK1 kinase. P53350. inhibition, % at 10 µM. recombinant PLK1 kinase, TR-FRET peptide phosphorylation. AID 619. 0.53% of 97,000 active;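 active means inhibition of 50% or more in the single-concentration screen; inactive means inhibition below 50%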
# IL1B NFkB pot: enhances IL-1B driven NFkB nuclear translocation | HUVEC IL-1B NFkB p65 nuclear translocation imaging | activation, % at 2 µM | 0.3% of 94,000 active | AID 819;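 active means activation above 40%, about the mean plus 3 SD, also judged a hit on visual image review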;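 further: percent activation is computed from the nuclear over cytoplasmic p65 intensity ratio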
# Pyk2 oligo antag: blocks oligomerization of human Pyk2 in cells. Q14289. Q293 cells, Pyk2 FERM NanoBiT luminescence; stronger effect = lower value. AID 1347419. 0.83% of 99,000 active. z-score (the deposit names both 25 µM and 10 µM);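 active means Z-score of -3 or lower, scaled per plate to the spread of control and sample wells; inactive means z-score above -3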;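 further: negative z-score means lost luminescence so less FERM oligomerization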
# NFkB transloc inh: blocks IL-1B driven NFkB nuclear translocation in HUVEC cells. HUVEC IL-1B NFkB p65 nuclear translocation imaging. inhibition, % at 2 µM. 0.43% of 94,000 active;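 active means inhibition above about 30% together with a positive call from visual inspection of the well image, limit read from the data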;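 further: nuclear over cytoplasmic p65 intensity ratio measured by imaging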
# IL1B cytotox: toxic to HUVEC cells under IL-1B stimulation; cell count reduction, % at 2 µM; AID 845; 0.41% of 94,000 active; HUVEC cell count loss, Hoechst imaging, IL-1B stimulated;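 active means cell count reduction more than 3 SD above the screen-wide mean, cut at about 70% in these data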
# PLK1 PBD inh: inhibitors of human Plk1 polo box domain binding | P53350 | Plk1 PBD phosphopeptide binding, fluorescence polarization | inhibition, %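 (tested at about 20 µM)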 | 0.13% of 97,000 active; in the data active means inhibition above about 34%, passing the limit was not always enough
# PLK1 confirm: PLK1 (human) kinase inhibition, confirmed. recombinant PLK1 kinase, TR-FRET peptide phosphorylation. shares compounds with PLK1 kinase inh. inhibition, % at 10 µM. 20% of 210 active;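 active means inhibition at or above 50% in each of two repeat confirmation tests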
# Plk1 interf: Plk1 assay compound interference counter-screen hit. inhibition (interference), % at 10 µM. shares compounds with PLK1 kinase inh. Plk1 TR-FRET assay interference, compound added post-reaction. AID 756. 210 tested, under 10 active;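 active means both duplicate runs show 50% or greater inhibition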
# Hits are given with their value; . = inactive; / = not tested or not shown.
SMILES,PLK1 kinase inh,IL1B NFkB pot,Pyk2 oligo antag,NFkB transloc inh,IL1B cytotox,PLK1 PBD inh,PLK1 confirm,Plk1 interf
COc1ccc(Cc2noc(COc3ccc(Cl)cc3)n2)cc1,.,.,.,.,.,.,/,/
CCOC(=O)C1CCN(C(=O)CN(c2ccc(OC)cc2)S(=O)(=O)c2c(C)nn(C)c2C)CC1,73.3,/,/,/,/,.,.,.
CCC(C)(C)n1nnnc1C(c1ccc(O)c(OC)c1)N1CCN(c2nc3ccccc3s2)CC1 (configuration not stated),/,/,.,/,/,/,/,/
Cc1cc(C)c2c(=O)[nH]c(=O)n(Cc3ccccc3)c2n1,.,.,.,.,.,.,/,/
COC(=O)C(C(C)=O)C1=C/C(=N\S(=O)(=O)c2ccc(C)cc2)c2ccccc2C1=O (configuration not stated),.,.,.,.,.,.,/,/
Cc1ccc2c(c1)/C(=N/OC(=O)c1ccc(F)cc1)CCS2,123.6,.,.,.,.,.,.,.
Nc1nc2ccc([N+](=O)[O-])c(N)c2s1,75.8,.,.,.,.,.,75.0,.
COc1ccc(OCc2nnc3n2N=C(c2ccc(C)cc2)CS3)cc1,71.7,/,/,/,/,.,.,.
CCCCc1nc2n[nH]c(N)c2c2c1CSC(C)(C)C2,70.4,.,.,.,.,.,.,.
COc1ccccc1N1CCN(S(=O)(=O)c2ccc(F)cc2)CC1,81.5,.,.,.,.,.,.,.
CC(=O)N1CCc2cc(C(=O)CN3CCC(C)CC3)ccc21,82.3,/,/,/,/,.,.,.
O=c1[nH]cnc2sc(-c3ccccc3)cc12,78.4,.,.,.,.,.,68.4,.
O=C(O)CCc1ccc(-c2cccs2)n1-c1ccc(C(=O)O)cc1,95.9,/,/,/,/,.,.,.
COCCn1c(SC)nnc1-c1c[nH]c2ccccc12,72.8,/,/,/,/,.,.,.
COC(=O)C1=C(C)NC2=C(C(=O)CC(c3cccs3)C2)C1c1ccsc1 (configuration not stated),.,.,.,.,.,.,/,/
COc1ccc2c(COC(=O)c3n[nH]c4ccccc34)cc(=O)oc2c1,.,.,.,.,.,.,/,/
C=CCN(CC=C)C(=O)c1cc2ccccc2c(=O)o1,/,/,.,/,/,/,/,/
COC(=O)C1=C(C)NC2=C(C(=O)CCC2)C1c1cn(Cc2ccc(Br)cc2)nc1-c1ccccc1 (configuration not stated),.,.,.,.,.,.,/,/
CN(C(=O)c1ccccc1Cl)C1CCCCC1,.,.,.,.,.,.,/,/
CSc1nc(N(C)NC(=O)c2ccccc2)c2ccccc2n1,.,.,.,.,.,.,/,/
CCc1nnc(NC(=O)c2ccc3c(c2)C(=O)N(CC)C3=O)s1,.,.,.,.,.,.,/,/
Cc1ccc(-c2nc(NC(=O)c3nn(C)cc3[N+](=O)[O-])sc2C)cc1,.,.,.,.,.,.,/,/
Cc1ccc(CSCCNC(=O)/C=C/c2ccccc2Cl)cc1,.,.,.,.,.,.,/,/
CCN(CC)S(=O)(=O)c1ccc(OC)c(NC(=O)COc2ccc3c(C)cc(=O)oc3c2)c1,/,/,.,/,/,/,/,/
Cc1cc(C(=O)N/N=C/c2cccc(Cl)c2Cl)no1,88.0,.,.,.,.,.,.,.
SMILES,PLK1 kinase inh,IL1B NFkB pot,Pyk2 oligo antag,NFkB transloc inh,IL1B cytotox,PLK1 PBD inh,PLK1 confirm,Plk1 interf
Cc1ccc2c(c1)c(C)c(C)n2CC(O)CN1CCCCC1C (configuration not stated),70.1,/,/,/,/,.,.,.
N/C(=N\OC(=O)c1cccc(F)c1)c1ccccc1,.,.,.,.,.,.,/,/
CC(=O)N1CCc2cc(C(=O)CN3CCN(C(=O)c4ccco4)CC3)ccc21,70.5,/,/,/,/,.,.,.
Cc1cc(NC2CCCCC2)nc(N2CCOCC2)n1,.,.,.,.,.,.,/,/
CCOc1cc(-c2c(C#N)c(N)nc3c2CCCC3)ccc1O,/,/,.,/,/,/,/,/
COc1ccc(OCc2nnc3n2N=C(c2ccc(OC)cc2)CS3)cc1,82.8,/,/,/,/,.,.,.
CCn1c(SCc2ccc(C(=O)OC)o2)nnc1-c1c[nH]c2ccccc12,72.7,/,/,/,/,.,.,.
CCn1c(SCC(=O)c2cc(OC)ccc2OC)nnc1C1CC1,.,.,.,.,.,.,/,/
Cc1c(C(=O)OC(C)C)sc2nc[nH]c(=O)c12,76.5,.,.,.,.,.,68.8,.
CCC(C)N(NC(C)=O)c1nc(Cl)nc(NC(C)C)n1 (configuration not stated),.,.,.,.,.,.,/,/
COc1ccccc1NS(=O)(=O)c1cc(C(=O)N2CC(C)CC(C)C2)ccc1C (configuration not stated),.,.,.,.,.,.,/,/
Cc1[nH]nc2c1C1(CCN(Cc3ccccc3)CC1)C(C#N)=C(N)O2,72.2,.,.,.,.,.,69.9,.
O=C(CNc1cccc2ccccc12)N/N=C/C(Br)=C/c1ccccc1,.,.,.,.,.,.,/,/
COC(=O)c1sc2nc[nH]c(=O)c2c1C,74.0,.,.,.,.,.,71.4,.
Cc1nc(-c2ccc(Br)cc2)ccc1C(=O)O,/,/,.,/,/,/,/,/
Cn1c(SCc2cccnc2)nnc1-c1c[nH]c2ccccc12,74.1,/,/,/,/,.,.,.
COc1ccccc1OCC(=O)NCCNC(=O)COc1ccccc1OC,.,.,.,.,.,.,/,/
Cc1nc(-c2cccnc2)sc1C(N)=O,76.0,.,.,.,.,.,.,.
Cc1ccc(N(CC(=O)Nc2ccc(C)cc2C)S(=O)(=O)N2CCCC2)cc1,87.9,.,.,.,.,.,.,.
COc1ccccc1C(c1nnnn1Cc1ccccc1)N1CCN(C2CCCC2)CC1 (configuration not stated),.,.,.,.,.,.,/,/
O=C(c1ccc(F)cc1)N1CCN(c2cc(=O)[nH]nc2-c2ccccc2)CC1,125.2,.,.,.,.,.,.,.
O=S(=O)(CCOc1ccccc1)c1nc2ccccc2[nH]1,.,.,.,.,.,.,/,/
CCOCc1cn(CC(=O)c2ccc([N+](=O)[O-])cc2)c(C)nc1=N,.,.,.,.,.,.,/,/
N#CC1=C(SCc2ccccc2)NC2=C(C(=O)CCC2)C1c1ccc2c(c1)OCO2 (configuration not stated),.,.,.,.,.,.,/,/
CCCCCOC(=O)C1[C@H]2C(=O)N(c3ccccc3CC)C[C@]23C=C[C@H]1O3 (some centres not stated),.,.,.,.,.,.,/,/
SMILES,PLK1 kinase inh,IL1B NFkB pot,Pyk2 oligo antag,NFkB transloc inh,IL1B cytotox,PLK1 PBD inh,PLK1 confirm,Plk1 interf
CCSc1nnc(NC(=O)C(C)C)s1,71.3,/,/,/,/,.,.,.
CCn1c(SC)nnc1-c1c[nH]c2ccccc12,77.1,/,/,/,/,.,.,.
C=CCNC(=O)c1nn2cccnc2c1Cl,130.2,.,.,.,.,.,.,.
COCCn1c(C)cc(C(=O)CSc2nnc3ccccn23)c1C,72.4,/,/,/,/,.,.,.
CC(=O)N1CCN(c2ccc(NCc3ccc(C)s3)cc2)CC1,77.3,/,/,/,/,.,.,.
O=C(O)C1CCCCC1C(=O)NCc1cn2ccccc2n1 (configuration not stated),70.9,/,/,/,/,.,.,.
CCN(CC)S(=O)(=O)c1ccc(C(=O)OCCN2C(=O)CCC2=O)cc1,74.3,/,/,/,/,.,.,.
CCc1cccc(OCC(=O)Nc2ccc(S(=O)(=O)Nc3onc(C)c3C)cc2)c1,74.7,/,/,/,/,.,.,.

# Bioassay records from PubChem.
